Of roughly 7,900 targets only a part is listed; those with a hit were picked by preference. About 0.6% of all pairs of compound and target were hits. Values without a mark were called inactive.
Experiments:
Assay in all cases: log2 fold change, soluble protein after heating vs DMSO (PISA); higher = thermal stabilisation; K562 cells, 10 uM, 30 min; active = over 0.2 and 3.5 SD of the protein, either way, in both replicates (recomputed)
[1] = compound: NC(=O)Nc1cc(-c2cccc(F)c2)sc1C(=O)N[C@H]1CCCNC1
How it was run: (§1)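 Values are thermal stability changes relative to control samples and are taken from duplicates. They are stated as log2 fold changes. Before quantification by TMTpro 16plex LC-MS/MS with equalised channel sums, K562 cells at 2×10^6 cells/mL were treated with 10 μM compound for 30 min, heated in aliquots for 3 min across 48°C-58°C, pooled, extracted in PBS with 0.5% NP-40 at 4°C, and centrifuged at 21,000xg for 90 min to give the soluble supernatant.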

[2] = compound: NC(=O)c1cnc(N[C@@H]2CCCC[C@@H]2N)nc1Nc1cccc(-n2nccn2)c1
How it was run: as §1

[3] = compound: NC1(c2ccc(-c3nc4ccn5c(=O)[nH]nc5c4cc3-c3ccccc3)cc2)CCC1
How it was run: as §1

[4] = compound: NCC(=O)Nc1ccc(-n2nc(C(F)(F)F)cc2-c2ccc3c(ccc4ccccc43)c2)cc1
How it was run: as §1

entinostat = compound: Nc1ccccc1NC(=O)c1ccc(CNC(=O)OCc2cccnc2)cc1 [entinostat]
How it was run: as §1

vorinostat = compound: O=C(CCCCCCC(=O)Nc1ccccc1)NO [vorinostat]
How it was run: as §1

citarinostat = compound: O=C(CCCCCCNC(=O)c1cnc(N(c2ccccc2)c2ccccc2Cl)nc1)NO [citarinostat]
How it was run: as §1

silmitasertib = compound: O=C(O)c1ccc2c(c1)nc(Nc1cccc(Cl)c1)c1ccncc12 [silmitasertib]
How it was run: as §1

[5] = compound: O=C1NC(=O)C(c2cnc3ccccn23)=C1c1cn2c3c(cc(F)cc13)CN(C(=O)N1CCCCC1)CC2
How it was run: as §1

[6] = compound: c1cc(OCCN2CCCCC2)cc(-c2n[nH]c3ccc(-c4nnc[nH]4)cc23)c1
How it was run: as §1

Sequence of UniProt P55060 (P55060 whole entry, looked up): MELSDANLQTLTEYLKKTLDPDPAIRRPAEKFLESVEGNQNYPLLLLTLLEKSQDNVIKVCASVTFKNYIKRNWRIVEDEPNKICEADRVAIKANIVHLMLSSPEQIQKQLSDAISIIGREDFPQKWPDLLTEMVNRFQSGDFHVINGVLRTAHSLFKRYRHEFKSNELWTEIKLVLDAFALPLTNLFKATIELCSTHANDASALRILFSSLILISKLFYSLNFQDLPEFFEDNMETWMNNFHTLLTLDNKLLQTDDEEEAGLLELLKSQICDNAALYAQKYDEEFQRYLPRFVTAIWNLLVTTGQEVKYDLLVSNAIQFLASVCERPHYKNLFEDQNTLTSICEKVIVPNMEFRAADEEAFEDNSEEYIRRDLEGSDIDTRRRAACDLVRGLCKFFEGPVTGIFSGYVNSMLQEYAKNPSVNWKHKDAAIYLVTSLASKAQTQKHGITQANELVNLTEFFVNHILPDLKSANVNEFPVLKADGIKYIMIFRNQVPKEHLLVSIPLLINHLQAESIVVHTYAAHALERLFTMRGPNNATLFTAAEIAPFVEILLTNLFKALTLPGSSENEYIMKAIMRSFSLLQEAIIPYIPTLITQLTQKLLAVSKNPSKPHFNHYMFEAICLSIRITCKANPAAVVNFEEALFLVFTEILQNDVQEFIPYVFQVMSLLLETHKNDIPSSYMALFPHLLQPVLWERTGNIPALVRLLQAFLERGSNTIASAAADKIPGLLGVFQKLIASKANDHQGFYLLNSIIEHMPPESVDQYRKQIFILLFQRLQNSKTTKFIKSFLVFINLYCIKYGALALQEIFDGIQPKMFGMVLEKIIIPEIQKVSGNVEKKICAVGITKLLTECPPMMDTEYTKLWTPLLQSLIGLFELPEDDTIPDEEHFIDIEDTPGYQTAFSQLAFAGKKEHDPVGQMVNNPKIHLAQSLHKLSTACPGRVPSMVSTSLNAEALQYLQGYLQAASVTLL
Sequence of UniProt Q92851 (Q92851 whole entry, looked up): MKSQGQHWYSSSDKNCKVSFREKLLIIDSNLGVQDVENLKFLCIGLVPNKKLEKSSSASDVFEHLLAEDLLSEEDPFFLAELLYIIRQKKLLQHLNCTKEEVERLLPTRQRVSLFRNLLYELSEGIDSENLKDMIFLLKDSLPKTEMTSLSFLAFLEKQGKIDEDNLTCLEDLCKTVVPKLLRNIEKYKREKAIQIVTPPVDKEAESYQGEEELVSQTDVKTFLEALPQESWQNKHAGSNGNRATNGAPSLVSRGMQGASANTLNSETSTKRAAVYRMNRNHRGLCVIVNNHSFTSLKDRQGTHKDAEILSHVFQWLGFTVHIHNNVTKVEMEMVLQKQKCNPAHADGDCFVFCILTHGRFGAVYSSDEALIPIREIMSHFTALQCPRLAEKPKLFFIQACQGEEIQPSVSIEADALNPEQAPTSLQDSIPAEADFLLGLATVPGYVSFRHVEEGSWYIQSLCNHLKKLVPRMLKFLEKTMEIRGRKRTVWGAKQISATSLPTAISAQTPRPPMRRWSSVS
Sequence of UniProt Q8IWX8 (Q8IWX8 whole entry, looked up): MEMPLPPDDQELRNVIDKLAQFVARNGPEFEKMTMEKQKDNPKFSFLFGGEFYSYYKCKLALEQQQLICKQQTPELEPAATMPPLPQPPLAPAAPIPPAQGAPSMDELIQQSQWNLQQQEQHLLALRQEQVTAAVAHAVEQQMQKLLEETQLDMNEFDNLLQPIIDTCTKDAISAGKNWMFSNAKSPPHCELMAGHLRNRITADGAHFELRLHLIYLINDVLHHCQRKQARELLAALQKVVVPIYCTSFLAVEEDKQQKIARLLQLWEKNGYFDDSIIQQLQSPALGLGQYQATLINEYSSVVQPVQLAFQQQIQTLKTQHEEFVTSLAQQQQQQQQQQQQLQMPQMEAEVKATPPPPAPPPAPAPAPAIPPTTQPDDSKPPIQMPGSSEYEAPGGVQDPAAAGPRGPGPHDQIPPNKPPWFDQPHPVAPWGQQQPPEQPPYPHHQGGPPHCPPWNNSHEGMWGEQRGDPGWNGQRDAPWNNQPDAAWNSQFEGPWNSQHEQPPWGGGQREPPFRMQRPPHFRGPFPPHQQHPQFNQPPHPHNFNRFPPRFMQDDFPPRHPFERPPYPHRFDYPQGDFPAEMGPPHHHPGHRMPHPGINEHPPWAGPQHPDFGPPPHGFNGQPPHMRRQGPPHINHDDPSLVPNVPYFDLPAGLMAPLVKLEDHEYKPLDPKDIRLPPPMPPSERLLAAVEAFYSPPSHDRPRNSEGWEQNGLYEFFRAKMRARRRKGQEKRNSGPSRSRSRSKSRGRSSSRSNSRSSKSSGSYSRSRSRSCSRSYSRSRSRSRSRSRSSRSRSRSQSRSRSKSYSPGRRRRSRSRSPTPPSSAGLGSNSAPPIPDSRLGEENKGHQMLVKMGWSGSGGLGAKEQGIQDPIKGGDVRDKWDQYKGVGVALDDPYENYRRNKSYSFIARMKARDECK
Sequence of UniProt P06493 (P06493 whole entry, looked up): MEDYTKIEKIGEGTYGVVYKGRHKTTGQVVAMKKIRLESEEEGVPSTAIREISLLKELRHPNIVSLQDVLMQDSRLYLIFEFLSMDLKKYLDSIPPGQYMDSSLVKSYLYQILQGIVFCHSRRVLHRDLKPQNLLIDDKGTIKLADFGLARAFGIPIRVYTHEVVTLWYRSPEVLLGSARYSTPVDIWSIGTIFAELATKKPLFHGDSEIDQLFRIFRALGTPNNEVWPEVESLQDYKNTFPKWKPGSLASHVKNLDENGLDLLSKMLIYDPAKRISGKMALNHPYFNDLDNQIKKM
Sequence of UniProt Q10570 (Q10570 whole entry, looked up): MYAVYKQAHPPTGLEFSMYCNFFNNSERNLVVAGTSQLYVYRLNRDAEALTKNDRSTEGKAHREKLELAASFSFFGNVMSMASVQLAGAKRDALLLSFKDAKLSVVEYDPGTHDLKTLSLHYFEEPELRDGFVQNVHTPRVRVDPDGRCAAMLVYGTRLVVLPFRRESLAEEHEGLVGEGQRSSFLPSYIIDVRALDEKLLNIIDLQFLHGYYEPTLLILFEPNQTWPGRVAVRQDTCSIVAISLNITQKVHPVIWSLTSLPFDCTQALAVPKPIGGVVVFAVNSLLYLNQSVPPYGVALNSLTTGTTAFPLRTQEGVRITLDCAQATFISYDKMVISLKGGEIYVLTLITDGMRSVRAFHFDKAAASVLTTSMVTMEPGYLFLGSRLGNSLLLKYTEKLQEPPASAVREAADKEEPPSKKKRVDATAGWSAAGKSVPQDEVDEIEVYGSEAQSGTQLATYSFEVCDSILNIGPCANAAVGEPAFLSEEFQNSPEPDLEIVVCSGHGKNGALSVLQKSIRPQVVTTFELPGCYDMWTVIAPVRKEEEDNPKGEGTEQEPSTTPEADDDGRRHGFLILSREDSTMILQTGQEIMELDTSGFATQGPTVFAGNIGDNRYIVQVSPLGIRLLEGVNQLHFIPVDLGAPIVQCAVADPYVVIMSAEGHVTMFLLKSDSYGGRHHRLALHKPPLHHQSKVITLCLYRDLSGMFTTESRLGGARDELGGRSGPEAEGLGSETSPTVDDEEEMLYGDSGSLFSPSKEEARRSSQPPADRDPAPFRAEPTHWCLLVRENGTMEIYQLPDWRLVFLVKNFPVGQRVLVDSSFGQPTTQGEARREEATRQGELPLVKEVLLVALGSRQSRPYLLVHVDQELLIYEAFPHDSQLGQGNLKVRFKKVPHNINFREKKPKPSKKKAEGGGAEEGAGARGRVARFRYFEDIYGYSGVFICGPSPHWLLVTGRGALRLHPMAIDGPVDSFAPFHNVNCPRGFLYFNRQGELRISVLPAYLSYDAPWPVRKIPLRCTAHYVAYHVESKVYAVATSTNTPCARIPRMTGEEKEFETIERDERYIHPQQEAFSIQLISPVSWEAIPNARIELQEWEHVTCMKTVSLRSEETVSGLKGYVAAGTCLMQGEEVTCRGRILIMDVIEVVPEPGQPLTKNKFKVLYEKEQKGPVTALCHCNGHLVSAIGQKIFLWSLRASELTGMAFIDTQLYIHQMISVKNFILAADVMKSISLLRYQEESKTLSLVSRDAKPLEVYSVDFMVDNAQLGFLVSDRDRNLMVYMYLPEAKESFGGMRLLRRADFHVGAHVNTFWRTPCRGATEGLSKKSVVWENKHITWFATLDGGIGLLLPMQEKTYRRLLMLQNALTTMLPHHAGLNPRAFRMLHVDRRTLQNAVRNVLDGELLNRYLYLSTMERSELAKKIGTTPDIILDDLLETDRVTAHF
Sequence of UniProt P12277 (P12277 whole entry, looked up): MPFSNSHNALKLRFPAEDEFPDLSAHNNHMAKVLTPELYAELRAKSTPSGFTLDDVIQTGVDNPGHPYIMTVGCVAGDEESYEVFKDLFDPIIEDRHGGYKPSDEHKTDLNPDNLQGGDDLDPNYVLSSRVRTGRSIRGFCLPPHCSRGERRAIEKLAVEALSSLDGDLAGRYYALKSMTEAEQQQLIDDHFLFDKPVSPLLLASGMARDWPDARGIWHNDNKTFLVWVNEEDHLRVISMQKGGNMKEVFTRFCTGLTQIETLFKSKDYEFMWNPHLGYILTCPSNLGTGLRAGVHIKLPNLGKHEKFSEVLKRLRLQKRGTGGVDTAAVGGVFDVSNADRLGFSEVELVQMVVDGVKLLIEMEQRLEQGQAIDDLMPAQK
Sequence of UniProt Q8IUI8 (Q8IUI8 whole entry, looked up): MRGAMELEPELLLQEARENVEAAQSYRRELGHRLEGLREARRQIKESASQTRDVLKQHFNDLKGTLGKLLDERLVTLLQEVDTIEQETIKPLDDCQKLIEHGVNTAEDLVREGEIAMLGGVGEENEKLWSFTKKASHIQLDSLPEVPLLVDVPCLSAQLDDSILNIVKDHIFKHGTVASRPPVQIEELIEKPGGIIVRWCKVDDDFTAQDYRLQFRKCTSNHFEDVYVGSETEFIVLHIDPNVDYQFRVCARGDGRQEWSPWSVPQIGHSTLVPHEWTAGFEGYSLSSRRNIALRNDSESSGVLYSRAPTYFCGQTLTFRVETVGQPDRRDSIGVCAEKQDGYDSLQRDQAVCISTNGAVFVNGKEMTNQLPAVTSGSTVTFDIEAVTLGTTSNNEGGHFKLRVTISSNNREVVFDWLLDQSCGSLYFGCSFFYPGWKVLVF
Sequence of UniProt Q14061 (Q14061 whole entry, looked up): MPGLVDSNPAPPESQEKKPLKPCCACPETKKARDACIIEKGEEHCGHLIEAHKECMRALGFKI

Target	log2 fold change [1]	log2 fold change [2]	log2 fold change [3]	log2 fold change [4]	log2 fold change (entinostat)	log2 fold change (vorinostat)	log2 fold change (citarinostat)	log2 fold change (silmitasertib)	log2 fold change [5]	log2 fold change [6]
CHAC2 (UniProt Q8WUX2)	0.022	-0.019	-0.008	-0.028	-0.017	-0.016	-0.232	0.022	-0.03	0.419 (active)
CETN2 (UniProt P41208)	-0.051	0.024	0.102	0.076	-0.033	-0.122	-0.1	-0.028	-0.027	-0.091
CBX5 (UniProt P45973)	-0.066	-0.027	-0.025	-0.106	0.025	0.113	0.041	-0.016	-0.073	-0.021
CKB (UniProt P12277)	-0.035	-0.02	-0.117	-0.033	-0.001	-0.023	-0.046	-0.117	-0.04	-0.018
COPS3 (UniProt Q9UNS2)	0	-0.034	-0.002	0.011	0.002	-0.003	0.014	-0.02	-0.021	-0.019
CCNH (UniProt P51946)	-0.043	-0.009	0.024	-0.02	-0.006	-0.028	0.015	0.02	-0.083	-0.027
CRLF3 (UniProt Q8IUI8)	0.016	-0.233	-0.165	-0.105	0.025	-0.023	0.047	0.104	-0.003	-0.057
CCNK isoform 4 (UniProt O75909)	-0.053	-0.104	0.044	-0.091	-0.044	-0.021	-0.007	-0.046	0.006	-0.305 (active)
CRK (UniProt P46108)	-0.81 (active)	0.004	-0.063	-0.011	0.026	-0.002	0.061	0.062	-0.016	-0.016
CHERP (UniProt Q8IWX8)	0.015	-0.054	-0.096	-0.095	0.129	0.099	-0.001	0.03	-0.121	-0.042
CNN1 (UniProt P51911)	-0.002	-0.07	-0.305	-0.023	0.018	-0.125	0.168	0.108	-0.008	-0.052
CSTF3 (UniProt Q12996)	0.011	-0.027	-0.046	-0.032	-0.032	-0.032	-0.021	0.029	0.027	0.012
CPSF1 (UniProt Q10570)	0.024	0.069	0.059	0.006	-0.023	0.012	-0.025	0.052	0.099	-0.139
CSE1L (UniProt P55060)	-0.037	-0.067	-0.162	-0.071	0.05	0.015	0.058	0.035	-0.059	-0.018
CDC42BPB (UniProt Q9Y5S2)	-0.205	0.054	-0.254	-0.012	0.155	0.06	0.085	-0.087	-0.057	-0.201
CSNK1D (UniProt P48730)	-0.043	0.185	0.106	-0.02	-0.062	0	-0.025	0.054	0.107	0.173

Target	log2 fold change [1]	log2 fold change [2]	log2 fold change [3]	log2 fold change [4]	log2 fold change (entinostat)	log2 fold change (vorinostat)	log2 fold change (citarinostat)	log2 fold change (silmitasertib)	log2 fold change [5]	log2 fold change [6]
CNOT1 (UniProt A5YKK6)	0	0.01	-0.075	-0.026	0.024	0.035	0.05	0.055	0.004	-0.032
CDK13 (UniProt Q14004)	-0.032	-0.007	-0.063	0.042	0	0.018	0.013	-0.018	0.035	-0.196
CHAF1A (UniProt Q13111)	0.087	0.046	0.036	–	-0.141	0.121	0.005	-0.019	-0.167	-0.439 (active)
CASP10 isoform 4 (UniProt Q92851)	-0.089	-0.058	-0.084	-0.055	-0.05	0.258	0.123	0.076	0.089	-0.13
CDK5 (UniProt Q00535)	-0.045	-0.01	-0.065	-0.082	0.016	0.007	0.06	0.016	-0.1	-0.05
CRTC2 (UniProt Q53ET0)	-0.814 (active)	-0.001	-0.13	0.038	0.004	–	-0.099	0.092	-0.125	-0.143
CDC42SE1 (UniProt Q9NRR8)	-0.244	0.055	-0.065	-0.002	-0.042	–	-0.048	0.128	-0.065	-0.103
CCNDBP1 (UniProt O95273)	0.046	-0.027	-0.091	0.069	-0.036	-0.069	0.05	0.087	–	-0.084
C22orf39 (UniProt Q6P5X5)	0.093	-0.036	-0.106	–	0.037	–	–	0.016	0.089	–
COX17 (UniProt Q14061)	-0.002	0.017	-0.088	0.052	0.048	-0.077	–	0.119	-0.141	–
CHST10 (UniProt O43529)	0.059	0.023	-0.142	–	0.048	0.015	–	-0.059	-0.032	–
CDK1 (UniProt P06493)	-0.036	0.004	-0.068	-0.047	0	0.05	0.051	–	-0.079	-0.032
CLSPN (UniProt Q9HAW4)	-0.015	-0.009	-0.003	-0.013	-0.048	-0.028	0.026	0.053	-0.062	-0.086
CLPTM1L (UniProt G5E9Z2)	0.139	0.237	-0.175	-0.028	-0.012	0.022	–	-0.05	0.445	–
C15orf41 (UniProt Q9Y2V0)	-0.076	-0.046	–	-0.061	-0.01	0.069	0.07	–	0.023	-0.007
